The record followed here is PubChem BioAssay AID1012 (Sanford-Burnham Center for Chemical Genomics, 2008).

Screen size: about 200,000 compounds; about 520 (0.26%) were called active. This excerpt belongs to a sample that is enriched for actives. Unmarked numbers belong to inactive results.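 The calls were made as follows: active = tissue-nonspecific alkaline phosphatase inhibition above about 50% at 20 µM in the single-dose screen (limit read from the data); inactive = the rest.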

The target of the assay is Alkaline phosphatase, tissue-nonspecific isozyme (Homo sapiens) (UniProt P05186). As to the kind of experiment: human TNAP enzyme inhibitors, primary screen, biochemical, luminescent, no phosphate acceptor, uHTS (AID 1012).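 Also: 0% = DMSO negative control and 100% = EDTA positive control.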 To be noted: purified TNAP, CDP-star luminescence, 30 min; at 20 µM; active compounds read high.
Sequence of Alkaline phosphatase, tissue-nonspecific isozyme (Homo sapiens) (P05186 whole entry, looked up): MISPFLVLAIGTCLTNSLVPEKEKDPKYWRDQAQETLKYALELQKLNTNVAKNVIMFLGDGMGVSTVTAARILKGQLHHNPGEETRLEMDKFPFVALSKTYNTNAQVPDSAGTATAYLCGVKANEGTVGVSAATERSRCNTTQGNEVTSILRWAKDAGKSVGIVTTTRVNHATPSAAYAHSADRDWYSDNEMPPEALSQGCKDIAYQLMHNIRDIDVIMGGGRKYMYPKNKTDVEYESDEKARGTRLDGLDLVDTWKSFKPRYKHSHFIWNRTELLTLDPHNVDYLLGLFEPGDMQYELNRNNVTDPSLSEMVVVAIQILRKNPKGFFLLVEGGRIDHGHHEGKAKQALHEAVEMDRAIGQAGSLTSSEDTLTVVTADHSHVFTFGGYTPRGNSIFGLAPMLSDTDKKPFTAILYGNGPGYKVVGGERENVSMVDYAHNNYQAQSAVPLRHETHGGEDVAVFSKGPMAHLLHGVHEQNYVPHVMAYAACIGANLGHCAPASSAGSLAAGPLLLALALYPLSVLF
One may read the inhibition as the relative decrease from the control value, in per cent. With `CN(C)CCCN=Cc1c(O)n(Cc2ccco2)c(=O)[nH]c1=O`, the inhibition was -20.3%.
With `O=C(N/N=C/c1c(O)n(Cc2ccccc2)c(=O)[nH]c1=O)c1ccccc1`, the inhibition was 94.3% (active).
Turning to `O=C(NCC(c1cccnc1)N1CCN(c2ccccc2)CC1)Oc1ccccc1` (stereo not given), the inhibition was -8.6%.
Turning to `CCC(=NCc1ccco1)c1c(O)n(Cc2ccccc2)c(=O)[nH]c1=O`, the inhibition was -5.5%.
`O=C(OCCN1CCOCC1)C1(c2ccccc2)CCCC1`: the inhibition is -3%.
